# Measured values published in PubChem BioAssay (Tox21).
# Results filed as inconclusive are left out. Where a call stands in place of a potency, no number is given. The source made the active and inactive calls. The call rests on the fitted dose curve; in most records, active means well fitted cell-killing curve with a large enough effect in the repeat runs; inconclusive means weak or mixed curves; inactive means flat fitted curve, though single readings scatter.
# Assay: qHTS assay to identify small molecule antagonists of the estrogen receptor beta (ER-beta) signaling pathway - cell viability counter screen (AID 1259382); further: nearly all actives have a fitted effect of over 55% in size
# Settings: ER-beta-UAS-bla HEK293T viability, CellTiter-Glo luminescence, 16 h; series mostly up to 92.4 µM
# From the text: U.S. Tox21 Program National Center for Advancing Translational Sciences [NCATS] NIH Chemical Genomics Center [NCGC] U.S. Environmental Protection Agency [EPA] National Institutes of Environmental Health Sciences [NIEHS] National Toxicology Program [NTP] U.S. Food and Drug Administration [FDA] Tox21 Assay Overview: Estrogen receptor (ER), a nuclear hormone receptor, plays an important role in development, metabolic homeostasis and reproduction. Two subtypes of ER, ER-alpha and ER-beta, have similar expression patterns with some uniqueness in both types. Endocrine disrupting chemicals (EDCs) and their interactions with steroid hormone receptors like ER causes disruption of normal endocrine function. To identify the compounds that inhibit ER signaling, an ER-beta-UAS-bla GripTite cell line (Life Technologies, Madison, WI, USA) containing a beta-lactamase reporter gene under the control of an UAS response element was used to screen Tox21 10K compound library. The cytotoxicity of the Tox21 compound library against the ER-beta-bla cell line was tested in parallel by measuring the cell viability using CellTiter-Glo assay in the same wells.
# Tox21 Assay Protocol Summary: ER-beta-UAS-bla HEK293T cells were dispensed at 2,000 cells/4 uL of assay medium containing 2% charcoal stripped FBS per well into black wall/clear-bottom 1536-well plates using a Multidrop Combi (ThermoFisher Scientific, Waltham, MA) dispenser. After the assay plates were incubated at a 37C and 5% CO2 for 6 hr, 23 nL of compounds dissolved in DMSO, positive controls or DMSO only was transferred to the assay plate by a Pintool station (Kalypsys, San Diego, CA), followed by addition of 1 uL (1nM as final concentration) of 17-beta-estradiol (E2) in assay medium using a Flying Reagent Dispenser (FRD, Aurora Discovery, San Diego, CA). The plates were incubated at 37C and 5% CO2 for 16 hr. Then 1 uL of LiveBLAzer B/G FRET substrate was added using a Flying Reagent Dispenser, the plates were incubated at room temperature for 2 hours, and fluorescence intensity was measured by an Envision plate reader (PerkinElmer, Shelton, CT). For cell viability readout that measures cytotoxicity, 4 uL/well of CellTiter-Glo reagent was added into the assay plates using a FRD. After 30 min incubation at room temperature, the luminescence intensity in the plates was measured using a ViewLux (PerkinElmer) plate reader.
# Potency means the concentration at half of the fitted maximal effect.
row,SMILES,Potency
1,C=C(C)C(=O)OCCOCCOC(=O)C(=C)C,inactive
2,CC/C=C1/OC(=O)c2ccccc21,inactive
3,CCOC(=O)c1ccc(C#Cc2ccc3c(c2)C(C)(C)CCS3)nc1,inactive
4,O=C1CCCCCCCCCCOCCCCO1,inactive
5,CCOC(C)=O,inactive
6,CCn1cc(C(=O)O)c(=O)c2cc(F)c(N3CCNCC3)cc21,inactive
7,CC(C)c1nc(CN(C)C(=O)N[C@H](C(=O)N[C@@H](Cc2ccccc2)C[C@H](O)[C@H](Cc2ccccc2)NC(=O)OCc2cncs2)C(C)C)cs1,21.1 µM (active)
8,Oc1cc2c(cc1O)[C@H]1c3ccc(O)c(O)c3OC[C@@]1(O)C2,inactive
9,C=C1C[C@@]23CC[C@H]4[C@@](C)(CCC[C@@]4(C)C(=O)O[C@@H]4O[C@H](CO)[C@@H](O)[C@H](O)[C@H]4O)[C@@H]2CC[C@]1(O[C@@H]1O[C@H](CO)[C@@H](O)[C@H](O[C@@H]2O[C@H](CO)[C@@H](O)[C@H](O)[C@H]2O)[C@H]1O[C@@H]1O[C@H](CO)[C@@H](O)[C@H](O)[C@H]1O)C3,inactive
10,C=CC(=O)OCC1CC2CC1C1CCC(COC(=O)C=C)C21 (stereo not given),inactive
11,CCCCCCCCN,inactive
12,C=CC(=O)[O-].C=CC(=O)[O-].[Zn+2],inactive
13,CC(CC1c2ccccc2CCc2ccccc21)CN(C)C (stereo not given),21.1 µM (active)
14,Cc1cc2c(OCC(CNC(C)(C)C)OC(=O)c3ccccc3)cccc2[nH]1 (stereo not given),inactive
15,COc1ccccc1N1CCN(CCCCNC(=O)c2ccc(-c3ccc(C(C)=O)cc3)cc2)CC1,inactive
16,CC1(C)[C@H](C(=O)O)N2C(=O)C[C@H]2S1(=O)=O,inactive
17,Oc1cccc(O)c1O,inactive
18,O=C1c2ccccc2C(=O)C1(O)O,inactive
19,O=C1NC(=O)c2cc([N+](=O)[O-])ccc21,inactive
20,O=C1c2ccccc2C(=O)C1c1nc2ccccc2c(Br)c1O,inactive

row,SMILES,Potency
1,c1ccc2c(c1)CCc1ccccc1N2,inactive
2,CCCCCCCC/C=C\CCCCCCCCO,inactive
3,C=C(C)CCCC(C)CCO (stereo not given),inactive
4,COC(=O)CCS,inactive
5,Cc1cc(O)ccc1O,61.8 µM (active)
6,CCOC(=O)OC(C)OC(=O)[C@@H]1N2C(=O)[C@@H](NC(=O)[C@H](N)c3ccccc3)[C@H]2SC1(C)C (stereo not given in full),inactive
7,O=C(CCc1ccc(O)cc1)c1c(O)cc(O)cc1O,inactive
8,CNC(=O)c1cnn(-c2nc(N)c3ncn([C@@H]4O[C@H](CO)[C@@H](O)[C@H]4O)c3n2)c1,inactive
9,CC(=O)c1cc2ccccc2s1,inactive
10,CC[C@]1(O)C[C@H]2CN(CCc3c([nH]c4ccccc34)[C@@](C(=O)OC)(c3cc4c(cc3OC)N(C=O)[C@H]3[C@@](O)(C(=O)OC)[C@H](OC(C)=O)[C@]5(CC)C=CCN6CC[C@]43[C@@H]65)C2)C1,inactive
11,CC(O)c1ccccc1 (stereo not given),inactive
12,Cc1[nH]cnc1CN1CCc2c(c3ccccc3n2C)C1=O,inactive
13,CCN(CC)CCNC(=O)COc1ccc(OC)cc1,inactive
14,CCOC(=O)c1ccc(I)cc1,inactive
15,C=CC(C)(CCC=C(C)C)OC(=O)CC(C)C (stereo not given),inactive
16,Cc1ccccc1S,inactive
17,O=C1c2ccccc2C(=O)C1c1ccc(Br)cc1,inactive
18,Nc1nnc(-c2ccc([N+](=O)[O-])o2)o1,inactive
19,CC(CN(C)C)C(C)(O)Cc1ccc(Cl)cc1 (stereo not given),inactive
20,O=C(OC(=O)c1ccccc1)c1ccccc1,inactive
